Laboratory results from publication PMC11006913.

Columns and labels:
Assay in all cases: PBM; 200 nM protein, PBS
Details in all cases: dsDNA, one strand shown
[1] = target: HOXB9 (Homo sapiens, UniProt P17482 171-250, T197M)
[2] = target: HOXC9 (Homo sapiens, UniProt P31274 178-260, K195R)
[3] = target: HOXC10 (Homo sapiens, UniProt Q9NYD6 254-340)
[4] = target: HOXB9 (Homo sapiens, UniProt P17482 171-250)
[5] = target: HOXC9 (Homo sapiens, UniProt P31274 178-260)
[6] = target: HOXD13 (Homo sapiens, UniProt P35453 263-343, T313R)
[7] = target: HOXC9 (Homo sapiens, UniProt P31274 178-260, R193K)
[8] = target: HOXD13 (Homo sapiens, UniProt P35453 263-343)
[9] = target: HOXC10 (Homo sapiens, UniProt Q9NYD6 254-340, K271E)
[10] = target: HOXD13 (Homo sapiens, UniProt P35453 263-343, T313A)
[11] = target: HOXB9 (Homo sapiens, UniProt P17482 171-250, R186Q)
[12] = target: HOXC9 (Homo sapiens, UniProt P31274 178-260, R222W)
[13] = target: HOXA2 (Homo sapiens, UniProt O43364 129-215, R185T)
[14] = target: HOXA2 (Homo sapiens, UniProt O43364 129-215, R185K)
[15] = target: HOXA2 (Homo sapiens, UniProt O43364 129-215, Y150S)
[16] = target: HOXA2 (Homo sapiens, UniProt O43364 129-215)
Sequence of HOXA2 (Homo sapiens, UniProt O43364 129-215) (O43364 129-215): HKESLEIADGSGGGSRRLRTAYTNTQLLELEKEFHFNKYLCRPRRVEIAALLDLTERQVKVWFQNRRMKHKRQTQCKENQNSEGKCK

Sequence of HOXC10 (Homo sapiens, UniProt Q9NYD6 254-340, K271E) (Q9NYD6 254-340 K271E): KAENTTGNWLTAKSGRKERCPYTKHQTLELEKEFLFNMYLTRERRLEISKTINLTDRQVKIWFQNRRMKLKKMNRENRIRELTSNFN
Sequence of HOXD13 (Homo sapiens, UniProt P35453 263-343, T313R) (P35453 263-343 T313R): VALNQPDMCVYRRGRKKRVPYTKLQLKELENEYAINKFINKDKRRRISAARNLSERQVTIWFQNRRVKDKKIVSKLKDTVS
Sequence of HOXD13 (Homo sapiens, UniProt P35453 263-343) (P35453 263-343): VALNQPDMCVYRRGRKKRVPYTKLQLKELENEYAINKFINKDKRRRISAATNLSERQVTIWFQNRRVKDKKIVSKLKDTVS
Sequence of HOXB9 (Homo sapiens, UniProt P17482 171-250, R186Q) (P17482 171-250 R186Q): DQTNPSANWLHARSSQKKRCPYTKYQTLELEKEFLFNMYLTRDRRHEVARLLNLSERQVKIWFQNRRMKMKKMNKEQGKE
Sequence of HOXC9 (Homo sapiens, UniProt P31274 178-260, K195R) (P31274 178-260 K195R): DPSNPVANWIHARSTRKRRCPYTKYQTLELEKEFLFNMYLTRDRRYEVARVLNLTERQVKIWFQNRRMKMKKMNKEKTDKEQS
Sequence of HOXC9 (Homo sapiens, UniProt P31274 178-260, R193K) (P31274 178-260 R193K): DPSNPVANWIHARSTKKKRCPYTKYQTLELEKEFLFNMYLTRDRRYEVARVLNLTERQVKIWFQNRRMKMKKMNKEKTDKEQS
Sequence of HOXB9 (Homo sapiens, UniProt P17482 171-250, T197M) (P17482 171-250 T197M): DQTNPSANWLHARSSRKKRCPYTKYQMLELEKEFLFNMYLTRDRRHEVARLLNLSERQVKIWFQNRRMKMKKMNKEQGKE
Sequence of HOXD13 (Homo sapiens, UniProt P35453 263-343, T313A) (P35453 263-343 T313A): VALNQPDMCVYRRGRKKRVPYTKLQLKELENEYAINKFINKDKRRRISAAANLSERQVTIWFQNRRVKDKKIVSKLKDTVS
Sequence of HOXC10 (Homo sapiens, UniProt Q9NYD6 254-340) (Q9NYD6 254-340): as the sequence (Q9NYD6 254-340 K271E) above, with E18K counted along it
Sequence of HOXC9 (Homo sapiens, UniProt P31274 178-260) (P31274 178-260): as the sequence (P31274 178-260 R193K) above, with K16R counted along it
Sequence of HOXB9 (Homo sapiens, UniProt P17482 171-250) (P17482 171-250): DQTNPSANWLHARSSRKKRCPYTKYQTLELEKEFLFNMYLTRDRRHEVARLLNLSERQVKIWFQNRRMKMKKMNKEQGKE
Sequence of HOXC9 (Homo sapiens, UniProt P31274 178-260, R222W) (P31274 178-260 R222W): as the sequence (P31274 178-260 R193K) above, with K16R, R45W counted along it
Sequence of HOXA2 (Homo sapiens, UniProt O43364 129-215, R185T) (O43364 129-215 R185T): as the sequence (O43364 129-215) above, with R57T counted along it
Sequence of HOXA2 (Homo sapiens, UniProt O43364 129-215, Y150S) (O43364 129-215 Y150S): as the sequence (O43364 129-215) above, with Y22S counted along it
Sequence of HOXA2 (Homo sapiens, UniProt O43364 129-215, R185K) (O43364 129-215 R185K): as the sequence (O43364 129-215) above, with R57K counted along it

**Q.** For ACTATAAA, which binding signal [1] is on record?
**A.** 9.75 upbm affinity estimate (log intensity, higher = more binding, comparable within an allelic series)

**Q.** And the binding signal [2]?
**A.** 12.4 upbm affinity estimate (log intensity, higher = more binding, comparable within an allelic series)

**Q.** What about the binding signal [3] of the same sequence?
**A.** 12.1 upbm affinity estimate (log intensity, higher = more binding, comparable within an allelic series)

**Q.** What about the binding signal [4] of the same sequence?
**A.** 11.7 upbm affinity estimate (log intensity, higher = more binding, comparable within an allelic series)

**Q.** And the binding signal [5]?
**A.** 12.6 upbm affinity estimate (log intensity, higher = more binding, comparable within an allelic series)

**Q.** What about the binding signal [6] of the same sequence?
**A.** 10.9 upbm affinity estimate (log intensity, higher = more binding, comparable within an allelic series)

**Q.** What about the binding signal [7] of the same sequence?
**A.** 12.5 upbm affinity estimate (log intensity, higher = more binding, comparable within an allelic series)

**Q.** And the binding signal [8]?
**A.** 12 upbm affinity estimate (log intensity, higher = more binding, comparable within an allelic series)

**Q.** What about the binding signal [9] of the same sequence?
**A.** 11.4 upbm affinity estimate (log intensity, higher = more binding, comparable within an allelic series)

**Q.** And the binding signal [10]?
**A.** 11.8 upbm affinity estimate (log intensity, higher = more binding, comparable within an allelic series)

**Q.** And the binding signal [11]?
**A.** 11.4 upbm affinity estimate (log intensity, higher = more binding, comparable within an allelic series)

**Q.** What about the binding signal [12] of the same sequence?
**A.** 11 upbm affinity estimate (log intensity, higher = more binding, comparable within an allelic series)

**Q.** CCTAGGGC was tested. Which binding signal [1] did it give?
**A.** 8.55 upbm affinity estimate (log intensity, higher = more binding, comparable within an allelic series)

**Q.** What about the binding signal [2] of the same sequence?
**A.** 9.6 upbm affinity estimate (log intensity, higher = more binding, comparable within an allelic series)

**Q.** And the binding signal [13]?
**A.** 6.96 upbm affinity estimate (log intensity, higher = more binding, comparable within an allelic series)

**Q.** What about the binding signal [4] of the same sequence?
**A.** 8.37 upbm affinity estimate (log intensity, higher = more binding, comparable within an allelic series)

**Q.** And the binding signal [5]?
**A.** 9.6 upbm affinity estimate (log intensity, higher = more binding, comparable within an allelic series)

**Q.** And the binding signal [7]?
**A.** 9.53 upbm affinity estimate (log intensity, higher = more binding, comparable within an allelic series)

**Q.** And the binding signal [14]?
**A.** 10.4 upbm affinity estimate (log intensity, higher = more binding, comparable within an allelic series)

**Q.** And the binding signal [11]?
**A.** 8.47 upbm affinity estimate (log intensity, higher = more binding, comparable within an allelic series)

**Q.** And the binding signal [12]?
**A.** 9.68 upbm affinity estimate (log intensity, higher = more binding, comparable within an allelic series)

**Q.** What about the binding signal [15] of the same sequence?
**A.** 10.4 upbm affinity estimate (log intensity, higher = more binding, comparable within an allelic series)

**Q.** What about the binding signal [16] of the same sequence?
**A.** 6.98 upbm affinity estimate (log intensity, higher = more binding, comparable within an allelic series)

**Q.** How did the binding signal [1] turn out when ATTTTATG was run?
**A.** 9.94 upbm affinity estimate (log intensity, higher = more binding, comparable within an allelic series)

**Q.** And the binding signal [2]?
**A.** 13 upbm affinity estimate (log intensity, higher = more binding, comparable within an allelic series)

**Q.** And the binding signal [3]?
**A.** 12.7 upbm affinity estimate (log intensity, higher = more binding, comparable within an allelic series)

**Q.** And the binding signal [4]?
**A.** 12.5 upbm affinity estimate (log intensity, higher = more binding, comparable within an allelic series)

**Q.** What about the binding signal [5] of the same sequence?
**A.** 13.1 upbm affinity estimate (log intensity, higher = more binding, comparable within an allelic series)

**Q.** What about the binding signal [6] of the same sequence?
**A.** 10.8 upbm affinity estimate (log intensity, higher = more binding, comparable within an allelic series)

**Q.** What about the binding signal [7] of the same sequence?
**A.** 13 upbm affinity estimate (log intensity, higher = more binding, comparable within an allelic series)

**Q.** What about the binding signal [8] of the same sequence?
**A.** 11.8 upbm affinity estimate (log intensity, higher = more binding, comparable within an allelic series)

**Q.** And the binding signal [9]?
**A.** 12.1 upbm affinity estimate (log intensity, higher = more binding, comparable within an allelic series)

**Q.** And the binding signal [10]?
**A.** 11.5 upbm affinity estimate (log intensity, higher = more binding, comparable within an allelic series)

**Q.** And the binding signal [11]?
**A.** 12.1 upbm affinity estimate (log intensity, higher = more binding, comparable within an allelic series)

**Q.** What about the binding signal [12] of the same sequence?
**A.** 11.4 upbm affinity estimate (log intensity, higher = more binding, comparable within an allelic series)

**Q.** With CTATAAAA as the sequence, how does the binding signal [1] read?
**A.** 9.77 upbm affinity estimate (log intensity, higher = more binding, comparable within an allelic series)

**Q.** What about the binding signal [2] of the same sequence?
**A.** 12.8 upbm affinity estimate (log intensity, higher = more binding, comparable within an allelic series)

**Q.** What about the binding signal [3] of the same sequence?
**A.** 12.4 upbm affinity estimate (log intensity, higher = more binding, comparable within an allelic series)

**Q.** And the binding signal [4]?
**A.** 12.2 upbm affinity estimate (log intensity, higher = more binding, comparable within an allelic series)

**Q.** What about the binding signal [5] of the same sequence?
**A.** 12.9 upbm affinity estimate (log intensity, higher = more binding, comparable within an allelic series)

**Q.** And the binding signal [6]?
**A.** 11.1 upbm affinity estimate (log intensity, higher = more binding, comparable within an allelic series)

**Q.** What about the binding signal [7] of the same sequence?
**A.** 12.8 upbm affinity estimate (log intensity, higher = more binding, comparable within an allelic series)

**Q.** And the binding signal [8]?
**A.** 12.4 upbm affinity estimate (log intensity, higher = more binding, comparable within an allelic series)

**Q.** And the binding signal [9]?
**A.** 11.7 upbm affinity estimate (log intensity, higher = more binding, comparable within an allelic series)

**Q.** And the binding signal [10]?
**A.** 12.2 upbm affinity estimate (log intensity, higher = more binding, comparable within an allelic series)

**Q.** What about the binding signal [11] of the same sequence?
**A.** 11.9 upbm affinity estimate (log intensity, higher = more binding, comparable within an allelic series)

**Q.** What about the binding signal [12] of the same sequence?
**A.** 11.4 upbm affinity estimate (log intensity, higher = more binding, comparable within an allelic series)

**Q.** For ACCATAAA, which binding signal [1] is on record?
**A.** 9.6 upbm affinity estimate (log intensity, higher = more binding, comparable within an allelic series)

**Q.** What about the binding signal [2] of the same sequence?
**A.** 12.5 upbm affinity estimate (log intensity, higher = more binding, comparable within an allelic series)

**Q.** What about the binding signal [3] of the same sequence?
**A.** 12.3 upbm affinity estimate (log intensity, higher = more binding, comparable within an allelic series)

**Q.** And the binding signal [4]?
**A.** 11.9 upbm affinity estimate (log intensity, higher = more binding, comparable within an allelic series)

**Q.** What about the binding signal [5] of the same sequence?
**A.** 12.8 upbm affinity estimate (log intensity, higher = more binding, comparable within an allelic series)

**Q.** What about the binding signal [6] of the same sequence?
**A.** 10.8 upbm affinity estimate (log intensity, higher = more binding, comparable within an allelic series)

**Q.** And the binding signal [7]?
**A.** 12.7 upbm affinity estimate (log intensity, higher = more binding, comparable within an allelic series)

**Q.** And the binding signal [8]?
**A.** 12 upbm affinity estimate (log intensity, higher = more binding, comparable within an allelic series)

**Q.** And the binding signal [9]?
**A.** 11.5 upbm affinity estimate (log intensity, higher = more binding, comparable within an allelic series)

**Q.** And the binding signal [10]?
**A.** 11.7 upbm affinity estimate (log intensity, higher = more binding, comparable within an allelic series)

**Q.** What about the binding signal [11] of the same sequence?
**A.** 11.6 upbm affinity estimate (log intensity, higher = more binding, comparable within an allelic series)

**Q.** And the binding signal [12]?
**A.** 10.9 upbm affinity estimate (log intensity, higher = more binding, comparable within an allelic series)

**Q.** CATTAAAA was tested. Which binding signal [1] did it give?
**A.** 9.91 upbm affinity estimate (log intensity, higher = more binding, comparable within an allelic series)

**Q.** And the binding signal [2]?
**A.** 12.6 upbm affinity estimate (log intensity, higher = more binding, comparable within an allelic series)

**Q.** What about the binding signal [3] of the same sequence?
**A.** 12.1 upbm affinity estimate (log intensity, higher = more binding, comparable within an allelic series)

**Q.** What about the binding signal [4] of the same sequence?
**A.** 12 upbm affinity estimate (log intensity, higher = more binding, comparable within an allelic series)

**Q.** What about the binding signal [5] of the same sequence?
**A.** 12.7 upbm affinity estimate (log intensity, higher = more binding, comparable within an allelic series)

**Q.** And the binding signal [7]?
**A.** 12.6 upbm affinity estimate (log intensity, higher = more binding, comparable within an allelic series)

**Q.** And the binding signal [9]?
**A.** 11.8 upbm affinity estimate (log intensity, higher = more binding, comparable within an allelic series)

**Q.** What about the binding signal [10] of the same sequence?
**A.** 11.6 upbm affinity estimate (log intensity, higher = more binding, comparable within an allelic series)

**Q.** What about the binding signal [11] of the same sequence?
**A.** 11.7 upbm affinity estimate (log intensity, higher = more binding, comparable within an allelic series)

**Q.** What about the binding signal [12] of the same sequence?
**A.** 11 upbm affinity estimate (log intensity, higher = more binding, comparable within an allelic series)
